Compound activity from PubChem.
SKN-1 block: inhibitors of C. elegans SKN-1; inhibition, % at 21.8 µM; C. elegans VP596 Pgst-4::GFP/RFP ratio, acrylamide-induced, 24 h; 360,000 tested, 0.49% active;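 active = interference check ratio from 0.5 to 1.5 plus GFP to RFP signal ratio inhibition reaching or exceeding a fixed threshold, cut at about 30% in these data, passing the limit was not always enough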
MEKK2 WT-MEK5: raises or lowers MEK5 binding to wildtype human MEKK2 PB1 domain; bead flow cytometry, Alexa488-MEK5 binding to MEKK2 WT; actives lie on both sides; 290,000 tested, 1.1% active; Q9Y2U5; binding response (% of control), % at 10 µM; AID 1531; in the data active = binding response below about 67% or above about 130%
NRP1-CendR mod: alters CendR peptide binding to human NRP-1; O14786; FAM-RPARPAR peptide binding to NRP-1, fluorescence polarization; inhibition, % at 25 µM; 360,000 tested, 0.85% active; AID 602438;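 active = inhibition or corrected inhibition above about 18%, plus a signal ratio from 0.5 to 1.5, limit read from the data, passing the limit was not always enough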
MEKK2mut PB1 HTS: signal of MEK5 binding to mutant human MEKK2 PB1 domain. AID 1530. 290,000 tested, 0.35% active. percent response, % at 10 µM. bead flow cytometry, Alexa488-MEK5 binding to MEKK2 mutant; in the data active = percent response above about 24%, passing the limit was not always enough
MEKK3 PB1 HTS: raises or lowers MEK5 binding to the human MEKK3 PB1 domain; AID 1529; 290,000 tested, 1.4% active; bead-based flow cytometry, Alexa488-MEK5 binding to MEKK3; actives lie on both sides; 0 = blocked by unlabeled MEK5, 100 = vehicle; binding response (% of control), % at 10 µM;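 active = binding response more than 3 SD above or below the average of its plate-row segment, actives on both sides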;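 note: Alexa488 bead fluorescence after subtracting the streptavidin-only scavenger bead signal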
Target sequence (Q99759 whole entry, looked up, the tested form may be a part): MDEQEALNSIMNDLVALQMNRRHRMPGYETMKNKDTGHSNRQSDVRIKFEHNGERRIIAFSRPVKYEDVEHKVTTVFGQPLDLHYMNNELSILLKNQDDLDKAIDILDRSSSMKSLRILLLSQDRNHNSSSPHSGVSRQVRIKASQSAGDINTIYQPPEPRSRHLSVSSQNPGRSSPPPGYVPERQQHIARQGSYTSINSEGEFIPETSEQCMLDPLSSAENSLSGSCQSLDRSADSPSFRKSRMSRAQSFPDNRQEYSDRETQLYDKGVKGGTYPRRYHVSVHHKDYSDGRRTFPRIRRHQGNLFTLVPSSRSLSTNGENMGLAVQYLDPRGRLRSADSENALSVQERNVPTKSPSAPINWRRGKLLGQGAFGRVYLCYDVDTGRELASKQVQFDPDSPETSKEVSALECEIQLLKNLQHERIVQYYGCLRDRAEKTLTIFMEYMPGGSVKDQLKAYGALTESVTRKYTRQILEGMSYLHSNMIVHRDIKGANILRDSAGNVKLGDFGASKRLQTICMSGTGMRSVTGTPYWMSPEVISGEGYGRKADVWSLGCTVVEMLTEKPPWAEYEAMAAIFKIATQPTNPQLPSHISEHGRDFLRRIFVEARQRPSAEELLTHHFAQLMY
MEKK2wt confirm: raises or lowers MEK5 binding to wildtype human MEKK2, retest; 5,900 tested, 2.4% active; binding response (% of control), % at 10 µM; bead flow cytometry, Alexa488-MEK5 binding to MEKK2 WT; actives lie on both sides; shares compounds with MEKK3 PB1 HTS; in the data active = binding response below about 16% or above about 210%; inactive = in between
MEKK2mut-MEK5: signal of MEK5 binding to mutant human MEKK2, retest; shares compounds with MEKK3 PB1 HTS; bead flow cytometry, Alexa488-MEK5 binding to MEKK2 mutant; percent response, % at 10 µM; 5,900 tested, 2% active; AID 1893; in the data active = percent response mostly above about 71%, no sharp cut-off; inactive = mostly below about 38%;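 note: higher means compound restores mutant binding toward wildtype level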
MEKK3-MEK5 inh: MEKK3-MEK5 PB1 inhibition, single concentration confirmation; shares compounds with MEKK3 PB1 HTS; bead flow cytometry, Alexa488-MEK5 binding to MEKK3; active compounds read low; binding response (% of control), % at 10 µM; 5,900 tested, 1.8% active; AID 1894;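 active = binding response below 72% of control, or above a set upper limit, though filed actives all read lower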;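 note: 100% = DMSO only wells and 0% = binding blocked by excess unlabeled MEK5; lower values mean stronger disruption of MEK5 binding to MEKK3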
An asterisk follows results filed as active; . = no result shown; [ ] = dose if it differs, or a comment. Rows were chosen to be rich in hits. Some 3.2% of all compounds tested hit in one or more screens of this group.

SMILES	SKN-1 block	MEKK2 WT-MEK5	NRP1-CendR mod	MEKK2mut PB1 HTS	MEKK3 PB1 HTS	MEKK2wt confirm	MEKK2mut-MEK5	MEKK3-MEK5 inh
O=C(C1=C(O)C(=O)N(CC2CCCO2)C1c1ccc(Cl)cc1Cl)c1ccco1 (stereo not drawn)	6.5	92.0	0.9	-11.0	97.0	.	.	.
O=C(COc1ccc2c(c1)CCC2)N1CCN(c2ccccc2F)CC1	8.1	109.0	3.8	0.0	142.0*	108.0	6.0	104.0
CCN(CC(=O)Nc1c(F)cccc1F)C(=O)CCCN1C(=O)c2cccc3cccc(c23)C1=O	4.3	.	4.3	.	.	.	.	.
Cc1cccc(CNC(=O)c2ccc(NC(=O)C3=CSCCO3)cc2)c1	7.6	99.0	14.4	3.0	102.0	.	.	.
Cc1ccc2c(c1)c1c(n2CC(O)CNC(CO)(CO)CO)CCCC1 (stereo not drawn)	2.3	127.0	5.1	9.0	114.0	.	.	.
O=C(CN(c1ccc(Cl)c(Cl)c1)S(=O)(=O)c1ccccc1)N1CCc2ccccc2C1	-9.4	93.0	13.0	1.0	102.0	.	.	.
COc1ccc(S(=O)(=O)N2CCCCC2)cc1NC(=O)CCC(=O)N1CCC(c2ccccc2)=N1	-4.8	.	12.8	.	.	.	.	.
CCOc1ccccc1C(=O)Nc1ccccc1O	21.4	74.0	-10.0	-7.0	78.0*[inhibitor]	105.0	5.0	103.0
C#CCOCCOCCOCCNc1nc(N2CCN(C(=O)[C@H](Cc3cc4ccccc4[nH]3)n3cc([C@@H](N)C(C)CC)nn3)CC2)nc(N2CCN(C(=O)[C@H](CCCCN)n3cc([C@@H](N)CC(C)C)nn3)CC2)n1 (stereo partly drawn)	.	247.0*	.	95.0*	111.0	232.0*	89.0*	113.0
CC(C)c1ccc(NC(=O)c2ccc(-c3ccnn3C)c3ccoc23)cc1	-11.3	.	-6.8	.	.	.	.	.
COc1cc(OC)cc(OCC(O)Cn2ccnc2C)c1 (stereo not drawn)	7.3	2.0*[inhibitor]	3.9	-21.0	2.0*[inhibitor]	95.0	-6.0	102.0
O=C(NCCN1CCN(c2cccc(Cl)c2)CC1)Nc1ccccc1	-16.8	110.0	2.4	3.0	108.0	.	.	.
CC(C)(C)NC(=O)NC(=O)CN1CCN(C(c2ccccc2)c2ccccc2)CC1	-3.3	144.0	-10.0	7.0	157.0*	100.0	1.0	100.0
COc1ccccc1CNC(=O)CSc1ccccc1	0.5	95.0	4.4	-2.0	97.0	.	.	.
CCc1ccc(Nc2n[n+](-c3ccccc3)c(-c3ccc(N(CC)CC)cc3)s2)cc1	4.4	65.0*	149.9	277.0*	101.0	164.0	50.0	94.0
CCOC(=O)CCC(NC(=O)CCCCC(=O)NC(CCC(=O)OCC)C(=O)OCC)C(=O)OCC (stereo not drawn)	1.4	107.0	-3.0	1.0	130.0*	106.0	0.0	103.0
O=C(CNc1ccccc1)N/N=C/c1ccc2c(c1)OCO2	6.7	104.0	-12.8	-1.0	135.0*	105.0	5.0	103.0
CCCCCOc1ccc2oc(=O)c3c(c2c1)CCCN3C(=O)CN1CCCC(C(=O)OCC)C1 (stereo not drawn)	9.5	2.0*[inhibitor]	-8.7	-14.0	2.0*[inhibitor]	96.0	-2.0	102.0
Cc1ccc(/C=N/NS(=O)(=O)c2ccc([N+](=O)[O-])cc2)o1	4.1	106.0	-4.1	1.0	134.0*	107.0	4.0	101.0
Cc1cc(C)n(CCNC(=O)[C@H]2O[C@@H](n3ccc(=O)[nH]c3=O)[C@H](O)[C@@H]2O)n1	10.4	.	3.7	.	.	.	.	.
Cc1ccc(-n2ncc(C(=O)Nc3cc(Cl)cc(Cl)c3)c2C2CCNCC2)cc1C	-4.3	216.0*	11.8	58.0*	106.0	143.0	-7.0	94.0
CCOc1ccc(CCNC(=O)COC(=O)c2cccc(S(=O)(=O)N3CCOCC3)c2)cc1OCC	15.4	.	-2.7	.	.	.	.	.
CCc1cc2ccccc2nc1SCC(=O)Nc1cc(C)on1	18.2	108.0	-8.2	9.0	106.0	.	.	.
COc1ccc(CCNCC(O)Cn2c3ccccc3c3ccccc32)cc1OC (stereo not drawn)	-7.5	159.0*	12.0	23.0	106.0	165.0	36.0	111.0
O=C1C2C3C=CC(C4CC34)C2C(=O)N1c1cccc2ccccc12 (stereo not drawn)	18.1	104.0	0.4	0.0	101.0	.	.	.
SMILES	SKN-1 block	MEKK2 WT-MEK5	NRP1-CendR mod	MEKK2mut PB1 HTS	MEKK3 PB1 HTS	MEKK2wt confirm	MEKK2mut-MEK5	MEKK3-MEK5 inh
O=C(NC1CCCCC1)C(C1CC1)n1c(=O)c(-c2cc3ccccc3[nH]2)nc2ccccc21 (stereo not drawn)	8.8	.	17.2	.	.	.	.	.
CC1CC(C)CN(C(=O)CN2CCN(Cc3ccc(Cl)cc3)C2=O)C1 (stereo not drawn)	4.3	122.0	5.3	6.0	128.0*	103.0	1.0	98.0
COC(=O)c1cccc(NC(=O)CSc2nncn2-c2ccccn2)c1	-6.4	100.0	2.5	4.0	104.0	.	.	.
CCOC(=O)CC1(C)NC(C(=O)O)C(C)(C)S1 (stereo not drawn)	-8.1	.	5.5	.	.	.	.	.
O=C(O)CSc1nnc(COc2cccc3ccccc23)o1	3.6	101.0	4.4	1.0	103.0	.	.	.
CCCCNC(=O)CNC(=S)N(Cc1ccccc1F)C1CCCCC1	13.1	112.0	-9.0	0.0	131.0*	97.0	-2.0	102.0
COc1ccc(O)cc1CN1CCN(c2ncc(Cc3ccccc3)cn2)CC1	3.8	.	-7.1	.	.	.	.	.
O=C(N/N=C/c1cn[nH]c1-c1ccc(Cl)cc1)c1ccc([N+](=O)[O-])cc1	11.0	90.0	-13.1	5.0	107.0	.	.	.
CN(C(=O)c1nn(C)c2c1CS(=O)(=O)c1ccccc1-2)c1cccc(Cl)c1	0.7	98.0	-8.8	-6.0	96.0	.	.	.
CCC(C)NC(=O)CCC(=O)Nc1ccc2nc(N3CC(C)CC(C)C3)cc(C)c2c1 (stereo not drawn)	-2.1	9.0*	-5.3	90.0*	103.0	104.0	-8.0	100.0
CCN1/C(=C/C=C/C=C/C=C/c2sc3ccccc3[n+]2CC)Sc2ccccc21	37.0	72.0*[inhibitor]	-48.8	-15.0	30.0*[inhibitor]	136.0	60.0	61.0*
C[C@@H]1CN([C@H](C)CO)C(=O)c2cc(Br)cnc2O[C@@H]1CN(C)C(=O)NC1CCCC1	7.5	.	-7.9	.	.	.	.	.
CCN(CCNCC(O)COCc1ccc(Cl)cc1)c1cccc(C)c1 (stereo not drawn)	10.8	159.0*	-1.5	20.0	112.0	128.0	18.0	105.0
CN(C(=O)COC(=O)c1cccc(S(=O)(=O)N(C)c2ccccc2)c1)C1CCCCC1	12.7	.	16.5	.	.	.	.	.
COc1cc(N(C)C)ccc1[C@]1(O)C(=O)N(C)c2ccc(Br)cc21	3.8	.	-0.9	.	.	.	.	.
Cn1cnnc1Sc1ccc(C(=O)OCC(=O)Nc2cc(Cl)cc(Cl)c2)cc1[N+](=O)[O-]	-4.8	119.0	7.8	3.0	137.0*	124.0	15.0	99.0
O=C(COc1ccc(C(=O)NCCc2ccccc2)cc1)Nc1ccccc1	6.6	96.0	-1.2	-3.0	97.0	.	.	.
CC12CCC(=O)N1C(C(=O)OCC(=O)Nc1ccc(S(N)(=O)=O)cc1)CS2 (stereo not drawn)	9.5	49.0*[inhibitor]	-6.9	10.0	104.0	100.0	-5.0	99.0
